# According to PubChem BioAssay (NCI):
# Values joined by “and” are separate entries in the source; they are usually repeats but may differ in a detail not shown here. Equal values may be shown once. About 83,000 compounds went through this panel and 20% of them were active in at least one assay; those are over-represented in the sample as a whole.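 The endpoint reported here, percent growth, reads 100 for growth as untreated, 0 for no net growth and -100 for all cells dead.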 Values without a mark were called inactive. Active and inactive are the calls of the source. Rule for the calls: active = growth percent below 10; inactive = the rest.
# Test system: MDA-MB-468 breast
# Assay: NCI-60 one-dose screen, 48 h (100 = growth as untreated, 0 = no growth, -100 = all killed)
# Conditions: 10 µM unless noted
row,Compound,growth
1,c1ccc(CCCCc2ccc3ccccc3n2)cc1,111%
2,Oc1c(Cl)cc(Cl)c2cccnc12,61% and 42.6%
3,Cc1ccc(NC(=O)C2CCC(CN3CCN(C)CC3)CC2)cc1Nc1nccc(-c2cccnc2)n1 (stereo unspecified),94.8%
4,O=C1c2cc3c(cc2-c2c1c1ccc(F)cc1c(=O)n2CCCNCCO)OCO3,-70.8% (active)
5,O=C(NNc1nc2cc(F)ccc2n2c(CO)ccc12)c1cnccn1,-14% (active)
6,COc1ccc2nc3ccccc3c(NCCNCCO)c2c1,-72.9% (active)
